PubChem BioAssay (Tox21)
Results filed as inconclusive are left out. Calls of active or inactive are those of the source. Unless noted, calls follow the shape of the full dose curve.

Experiments:
[1] = Nuclear factor erythroid 2-related factor 2/antioxidant responsive element (Nrf2/ARE) small molecule agonists: qHTS cell viability counter screen in human keratinocytes (AID 1919968; active = well fitted curve in the direction sought with a large enough effect in the repeat runs; an effect the other way counts as inactive or inconclusive; also: nearly all actives have a fitted effect of over 55% in size; also: potency is read from the fitted curve at half-maximal effect)
Summary of the method: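 Cytotoxicity was multiplexed with the Nrf2/ARE luciferase assay in the same wells. Stably transfected HaCaT keratinocytes were treated with test compounds for 23 h at 37 C. Cell viability was then measured by CellTiter-Fluor fluorescence.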

[2] = target: KiSS-1 receptor (Homo sapiens) (UniProt Q969F8); assay: Human kisspeptin (KISS1R) small molecule agonists, calcium flux assay in KISS1R-HEK293 cells (AID 1920064; active = well fitted curve in the direction sought with a large enough effect in the repeat runs; an effect the other way counts as inactive or inconclusive)
Summary of the method: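 Agonist activity is monitored as intracellular calcium rise in engineered HEK293 cells carrying human KISS1R. Cells are dye-loaded for 1 h at 37 C before compound addition, and fluorescence is recorded for 3 min.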

[3] = p53 small molecule agonists, cell-based qHTS assay with human liver microsomes (AID 1963577);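 also: p53 response element beta-lactamase reporter cells with liver microsomes plus NADPH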
Summary of the method: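 Steps: plate p53RE-bla cells, incubate 5 h at 37 C; add compound in DMSO; add microsomes (0.5 mg/mL final) and NADPH (0.5 mg/mL final); incubate 16 h at 37 C; add LiveBLAzer, 2 h RT; read fluorescence.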

[4] = p53 small molecule agonists, cell-based qHTS assay with rat liver microsomes (AID 1963578)
Summary of the method: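 Metabolic activation is supplied by rat liver microsomes with NADPH (each 0.5 mg/mL final). p53RE-bla cells incubate with compound 16 h at 37 C; reporter activity is measured by LiveBLAzer fluorescence.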

[5] = p53 small molecule agonists, cell-based qHTS assay with human liver microsomes: qHTS cell viability counter screen (AID 1963579); also: nearly all actives have a fitted effect of over 45% in size
Summary of the method: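 After the 460/530 nm beta-lactamase read, CellTiter-Glo was added to the same wells and luminescence measured after 30 min at room temperature, giving viability of p53RE-bla cells treated 16 h with compounds plus microsomes and NADPH.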

[6] = p53 small molecule agonists, cell-based qHTS assay with rat liver microsomes: qHTS cell viability counter screen (AID 1963580); also: nearly all actives have a fitted effect of over 45% in size
Summary of the method: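 Cytotoxicity counter screen: intracellular ATP measured by CellTiter-Glo luminescence in the same wells as the beta-lactamase reporter read, on HCT-116 p53RE-bla cells exposed 16 h at 37 C to compounds with rat liver microsomes and NADPH, each 0.5 mg/mL final.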

[7] = p53 small molecule agonists, cell-based qHTS assay: qHTS cell viability counter screen (AID 1963581); also: nearly all actives have a fitted effect of over 45% in size
Summary of the method: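 Viability was counter-screened in parallel with the p53 agonist reporter by measuring intracellular ATP luminescence in the same HCT-116 p53RE-bla wells after 16 h compound treatment at 37 C.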

[8] = p53 small molecule agonists, cell-based qHTS assay (AID 1963582; active = well fitted activation curve with a large enough effect in the signal ratio in the repeat runs, not every such curve was filed as active; the % refers to the signal ratio; also: potency is read from the fitted curve at half-maximal effect)
Summary of the method: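 Cells carrying a p53-responsive bla reporter are treated with test compounds for 16 h at 37 C; beta-lactamase activity is then detected with LiveBLAzer B/G FRET substrate after 2 h at room temperature.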

[9] = target: 5-hydroxytryptamine receptor 2A (Homo sapiens) (UniProt P28223); assay: 5-hydroxytryptamine receptor 2A (HTR2A) small molecule antagonists, cell-based qHTS assay (AID 1963586); also: nearly all actives have a fitted effect of over 45% in size
Summary of the method: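 CHO cells stably expressing human HTR2A were plated for 18 h at 37 C, then loaded with calcium dye for 1 h. Compounds were preincubated 5 min at room temperature before DOI (4 nM solution) was added. Kinetic fluorescence was read for 3 min.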

[10] = target: 5-hydroxytryptamine receptor 2A (Homo sapiens) (UniProt P28223); assay: 5-hydroxytryptamine receptor 2A (HTR2A) small molecule agonists, cell-based qHTS assay (AID 1963587); also: nearly all actives have a fitted effect of over 30% in size; also: potency is read from the fitted curve at half-maximal effect
Summary of the method: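 CHO cells stably expressing human HTR2A, plated 18 h, loaded with calcium dye 1 h at 37 C. Agonist mode: compounds added and intracellular calcium fluorescence recorded kinetically for 2 min at 1 sec intervals.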

[11] = target: Muscarinic acetylcholine receptor M1 (Homo sapiens) (UniProt P11229); assay: Cholinergic receptor muscarinic 1 (CHRM1) small molecule antagonists, cell-based qHTS assay (AID 1963588); also: nearly all actives have a fitted effect of over 40% in size; also: potency is read from the fitted curve at half-maximal effect
Summary of the method: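 Compounds were tested at 15 concentrations in three independent runs. Dye-loaded CHRM1-CHO cells were exposed 5 min at room temperature before stimulation by acetylcholine added at 50nM. Intracellular calcium was read kinetically on FDSS for 3 min.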

[12] = target: Muscarinic acetylcholine receptor M1 (Homo sapiens) (UniProt P11229); assay: Cholinergic receptor muscarinic 1 (CHRM1) small molecule agonists, cell-based qHTS assay (AID 1963589); also: nearly all actives have a fitted effect of over 35% in size
Summary of the method: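 Cells were plated and incubated 18 h at 37 C/5% CO2, loaded with calcium dye for 1 h at 37 C, then treated with compounds in DMSO. Fluorescence was recorded kinetically at 1 sec intervals.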

[13] = cAMP Responsive Elements (CRE) small molecule antagonists, cell-based qHTS assay (AID 1963591; active = well fitted inhibition curve with a large enough effect in the signal ratio in the repeat runs, not every such curve was filed as active; the % refers to the signal ratio)
Summary of the method: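 Cells (CRE-bla HEK 293T, DMEM with 10% dialyzed FBS and 25 mM HEPES) are seeded and incubated 18 h. Compounds are added with NKH477 agonist at 0.25 uM final for 3 h, then FRET substrate for 2 h.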

[14] = target: Beta-2 adrenergic receptor (Homo sapiens) (UniProt P07550); assay: Adrenergic beta2 receptor (ADRB2) small molecule agonists, cell-based qHTS assay (AID 1963593);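 also: CHO cells stably overexpressing human ADRB2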
Summary of the method: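 CHO cells stably over-expressing ADRB2 were plated overnight at 37C, then dosed with compounds plus a stimulation mix containing 100uM IBMX and 25uM Ro-20-1724 for 0.5hr at room temperature. cAMP was measured by HTRF competition, 1hr.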

[15] = target: D(2) dopamine receptor (Homo sapiens) (UniProt P14416); assay: Dopamine D2 receptor (DRD2) small molecule agonists, cell-based qHTS assay (AID 1963594); also: nearly all actives have a fitted effect of over 35% in size
Summary of the method: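 HEK293 cells stably expressing human DRD2, pre-treated with PDE inhibitor Ro20-1724 (0.1 mM final) and compound 10 min at room temperature, then stimulated with NKH477 (200nM […]) for 30 min. cAMP read by HTRF (665/620 nm).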

[16] = target: D(2) dopamine receptor (Homo sapiens) (UniProt P14416); assay: Dopamine D2 receptor (DRD2) small molecule antagonists, cell-based qHTS assay (AID 1963595; active = well fitted inhibition curve with a large enough effect in the signal ratio in the repeat runs, with a control signal flat; the % refers to the signal ratio)
Summary of the method: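 Cells were plated and grown for 24 h at 37 °C. Ro20-1724 (0.1 mM final) went in first, then compound for 10 min. NKH477 (200 nM) with quinpirole (12 nM) followed for 30 min at RT, then HTRF detection reagents for 1 h.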

[17] = target: Gonadotropin-releasing hormone receptor (Homo sapiens) (UniProt P30968); assay: Human gonadotropin-releasing hormone receptor (GnRHR) small molecule agonists, calcium flux assay in GnRHR-HEK293 cells (AID 1920063); also: nearly all actives have a fitted effect of over 35% in size
Summary of the method: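 Agonist activity was measured as intracellular calcium flux in HEK293 cells engineered to stably express human GnRHR. After dye loading for 1 hour at 37 C, compounds in DMSO were added and fluorescence was followed for 3 minutes.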

[18] = cAMP Responsive Elements (CRE) small molecule agonists, cell-based qHTS assay (AID 1963590)
Summary of the method: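 Cells carrying a CRE-driven beta-lactamase reporter (HEK 293T) are seeded, incubated overnight (18 h), and treated with test compounds for 3 h at 37 C; reporter activity is then detected with a FRET substrate after 2 h at room temperature.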

[19] = target: Beta-2 adrenergic receptor (Homo sapiens) (UniProt P07550); assay: Adrenergic beta2 receptor (ADRB2) small molecule antagonists, cell-based qHTS assay (AID 1963592); also: series mostly up to about 92 µM; nearly all actives have a fitted effect of over 50% in size
Summary of the method: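 Assay format: CHO-ADRB2 cells, 18-20hr seeding at 37C/5% CO2, then compound plus 1nM isoproterenol agonist mix for 0.5hr RT. Homogeneous time-resolved fluorescence cAMP detection after 1hr, expressed as 665/615 nm ratio.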

[20] = G protein-coupled receptor (GPCR) small molecule agonists, calcium flux assay: HEK293 wild type cell line counter screen (AID 1920065)
Summary of the method: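 Seed cells, incubate 18 h (37 C, 5% CO2); add calcium dye, 1 h at 37 C; pin-transfer compounds, ATP control or DMSO; read fluorescence 480/540 nm each second for 3 min.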

Measured: Potency

Gonadotropin-releasing hormone receptor (Homo sapiens), sequence (P30968 whole entry, looked up): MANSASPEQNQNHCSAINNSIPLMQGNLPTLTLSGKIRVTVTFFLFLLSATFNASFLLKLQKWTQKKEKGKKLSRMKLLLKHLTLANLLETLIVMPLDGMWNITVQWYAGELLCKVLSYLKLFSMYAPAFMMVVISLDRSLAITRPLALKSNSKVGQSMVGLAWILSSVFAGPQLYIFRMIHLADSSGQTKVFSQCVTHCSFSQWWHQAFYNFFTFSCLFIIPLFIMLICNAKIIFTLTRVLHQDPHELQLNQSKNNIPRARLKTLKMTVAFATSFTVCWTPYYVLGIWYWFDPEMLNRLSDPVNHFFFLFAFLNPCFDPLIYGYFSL
KiSS-1 receptor (Homo sapiens), sequence (Q969F8 whole entry, looked up): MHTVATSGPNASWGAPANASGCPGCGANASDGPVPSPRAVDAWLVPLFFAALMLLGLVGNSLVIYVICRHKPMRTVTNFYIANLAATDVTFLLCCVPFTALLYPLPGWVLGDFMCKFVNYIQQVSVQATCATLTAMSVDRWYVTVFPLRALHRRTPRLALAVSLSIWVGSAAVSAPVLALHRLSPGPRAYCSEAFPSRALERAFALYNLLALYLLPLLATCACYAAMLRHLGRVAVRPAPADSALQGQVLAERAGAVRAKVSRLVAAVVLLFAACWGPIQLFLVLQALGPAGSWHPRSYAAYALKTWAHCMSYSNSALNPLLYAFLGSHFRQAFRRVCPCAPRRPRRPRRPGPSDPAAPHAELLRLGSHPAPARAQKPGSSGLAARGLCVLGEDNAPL
5-hydroxytryptamine receptor 2A (Homo sapiens), sequence (P28223 whole entry, looked up): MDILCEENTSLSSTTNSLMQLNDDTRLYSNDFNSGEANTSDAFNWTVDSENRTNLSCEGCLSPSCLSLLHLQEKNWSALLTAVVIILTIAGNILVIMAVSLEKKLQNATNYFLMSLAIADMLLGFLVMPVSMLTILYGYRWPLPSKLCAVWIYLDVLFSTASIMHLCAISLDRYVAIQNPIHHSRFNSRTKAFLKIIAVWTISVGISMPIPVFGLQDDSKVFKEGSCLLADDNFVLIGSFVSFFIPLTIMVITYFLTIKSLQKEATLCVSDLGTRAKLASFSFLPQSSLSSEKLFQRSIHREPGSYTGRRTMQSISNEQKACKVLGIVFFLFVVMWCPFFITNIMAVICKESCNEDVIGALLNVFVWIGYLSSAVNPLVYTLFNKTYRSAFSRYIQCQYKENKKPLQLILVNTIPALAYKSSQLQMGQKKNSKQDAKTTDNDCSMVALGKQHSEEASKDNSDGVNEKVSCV
D(2) dopamine receptor (Homo sapiens), sequence (P14416 whole entry, looked up): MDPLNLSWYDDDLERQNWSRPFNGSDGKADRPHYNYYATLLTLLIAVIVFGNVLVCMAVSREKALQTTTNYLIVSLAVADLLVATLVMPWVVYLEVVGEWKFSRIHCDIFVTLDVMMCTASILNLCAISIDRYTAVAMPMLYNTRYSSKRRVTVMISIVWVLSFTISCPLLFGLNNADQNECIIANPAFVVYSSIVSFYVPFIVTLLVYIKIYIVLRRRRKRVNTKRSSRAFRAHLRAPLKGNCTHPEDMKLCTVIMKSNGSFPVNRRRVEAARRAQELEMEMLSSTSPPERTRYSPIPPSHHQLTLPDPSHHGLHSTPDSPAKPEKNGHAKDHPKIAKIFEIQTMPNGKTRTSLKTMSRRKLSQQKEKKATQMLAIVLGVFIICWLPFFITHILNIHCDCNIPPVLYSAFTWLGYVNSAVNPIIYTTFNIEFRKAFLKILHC
Muscarinic acetylcholine receptor M1 (Homo sapiens), sequence (P11229 whole entry, looked up): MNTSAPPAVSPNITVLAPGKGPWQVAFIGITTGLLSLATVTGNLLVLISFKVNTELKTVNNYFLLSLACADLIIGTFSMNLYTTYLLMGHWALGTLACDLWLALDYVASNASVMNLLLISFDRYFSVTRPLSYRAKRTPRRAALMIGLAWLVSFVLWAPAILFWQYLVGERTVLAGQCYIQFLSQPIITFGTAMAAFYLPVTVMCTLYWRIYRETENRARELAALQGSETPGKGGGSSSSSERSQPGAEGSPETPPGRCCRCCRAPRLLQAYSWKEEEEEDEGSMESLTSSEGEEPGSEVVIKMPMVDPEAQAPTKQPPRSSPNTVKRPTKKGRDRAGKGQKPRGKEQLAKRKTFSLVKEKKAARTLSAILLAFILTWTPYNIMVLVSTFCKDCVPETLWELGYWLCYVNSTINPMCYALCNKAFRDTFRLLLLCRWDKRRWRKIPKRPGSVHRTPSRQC
Beta-2 adrenergic receptor (Homo sapiens), sequence (P07550 whole entry, looked up): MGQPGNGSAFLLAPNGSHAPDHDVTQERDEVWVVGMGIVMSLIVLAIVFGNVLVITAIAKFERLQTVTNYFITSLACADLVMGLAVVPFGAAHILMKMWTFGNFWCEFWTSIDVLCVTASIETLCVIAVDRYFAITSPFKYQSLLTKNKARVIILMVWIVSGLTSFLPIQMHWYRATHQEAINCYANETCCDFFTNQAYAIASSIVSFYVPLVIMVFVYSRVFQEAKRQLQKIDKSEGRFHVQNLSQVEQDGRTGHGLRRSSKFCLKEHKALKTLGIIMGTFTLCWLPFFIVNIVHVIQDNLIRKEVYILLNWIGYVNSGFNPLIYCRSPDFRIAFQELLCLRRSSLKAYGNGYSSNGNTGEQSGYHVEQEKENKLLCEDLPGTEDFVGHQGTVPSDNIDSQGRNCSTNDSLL

[CH3][Hg][Cl]
active: [1] 6.09 µM | [8] 36.3 µM | [10] 38.8 µM
not listed: [17] | [18] | [19] | [20]
inactive: all other assays above

CCc1ccccc1N
not listed: [3] | [4] | [8] | [10] | [14] | [20]
inactive: all other assays above

COc1ccc(/C(=C/C(=O)N2CCOCC2)c2ccc(Cl)cc2)cc1OC
not listed: [3] | [9] | [13] | [17] | [18]
inactive: all other assays above

O=C(Nc1ccccc1)N(Cc1ccc(Cl)cc1)C1CCCC1
active: [11] 37.5 µM
not listed: [2] | [4] | [8] | [13] | [18]
inactive: all other assays above

O=C1CCCCC1Cl (stereo not drawn)
not listed: [2] | [8] | [12] | [14]
inactive: all other assays above

COC(=O)c1ccccc1S(=O)(=O)NC(=O)Nc1nc(C)cc(C)n1
not listed: [3] | [4] | [6] | [8] | [11] | [14] | [17]
inactive: all other assays above

CCOP(=S)(Oc1cnc(C(C)(C)C)nc1)OC(C)C (stereo not drawn)
not listed: [2] | [3] | [4] | [12] | [13] | [14] | [18]
inactive: all other assays above

FC(F)C(F)(F)OCC(Cn1cncn1)c1ccc(Cl)cc1Cl (stereo not drawn)
not listed: [9] | [13] | [14] | [16] | [17] | [18]
inactive: all other assays above

C=CC(C)(CCC=C(C)C)OC(=O)c1ccccc1N (stereo not drawn)
not listed: [2] | [9] | [12] | [14]
inactive: all other assays above

[O]=[Cd]
not listed: [10] | [14] | [16] | [17]
inactive: all other assays above

O.O.O.O.O.O.O=S(=O)([O-])[O-].[Ni+2]
not listed: [2] | [3] | [4] | [6] | [8] | [14]
inactive: all other assays above

CC(=O)[O-].CC(=O)[O-].O.O.O.[Pb+2]
not listed: [3] | [4] | [8] | [14] | [17]
inactive: all other assays above

CN
not listed: [5] | [11] | [14] | [20]
inactive: all other assays above
